The campaign covered roughly 69,000 compounds. About 8,600 (12%) showed an effect of 50% or more. This excerpt belongs to a sample that is enriched for strong results.
test system: Plasmodium berghei; experiment: Screen against P. berghei liver stage (PbLuc), transformed with Luciferase, at 10uM; assay type: functional, HepG2; details: tested at 10 uM

SMILES	INHIBITION
O=C(c1ccsc1)N1CCC2(CCN2Cc2ccc(F)cc2)C1 (configuration not stated)	-7.7%
Cc1nnc(C(C)NCC2(c3ccc(Cl)cc3)CCOCC2)o1 (configuration not stated)	11.8%
COc1ccccc1N1CCN(C(=O)CCn2ccc(C)n2)CC1	16.2%
Cc1cccc(COC2COC3(CCN(Cc4ccoc4)CC3)C2)n1 (configuration not stated)	11.4%
CC(C)n1[nH]c(=O)c2c1NC(=O)CSC2C1CCCCC1 (configuration not stated)	62.5%
Clc1ccc2cccnc2c1CN1CCCC1Cn1cncn1 (configuration not stated)	66.2%
Fc1cnc(N2CCCC3(CN(Cc4cccs4)CCO3)C2)nc1 (configuration not stated)	32.5%
Cc1c(NCc2ccc(C#N)cc2)cccc1S(=O)(=O)NC1CC1	73.9%
Cn1ccnc1CN1CCCN(C(=O)c2ccc3[nH]cnc3c2)CC1	21%
Cc1ccc(C2(CN3CCN(Cc4cnc(C)n4C)CC3)CC2)cc1	12.8%
O=C(c1ccc2c(c1)OCO2)N1CCCC(n2ccnc2)C1 (configuration not stated)	-9.37%
c1nc2c(c(N3CCCC(Cn4cncn4)C3)n1)CCC2 (configuration not stated)	29.2%
Cc1noc(C2CCCN(C(=O)c3cc(Cl)ccc3F)C2)n1 (configuration not stated)	-49.5%
Cc1ccc(C(=O)NCCCn2cncn2)c(=O)[nH]1	4.41%
CC(CNC(=O)N1CCS(=O)(=O)CC1)Cc1cccs1 (configuration not stated)	16.1%
CN(C)C(=O)C1CN(c2ncccn2)CCN1C (configuration not stated)	25.8%
CO[C@H]1CCN(S(=O)(=O)N(C)C)[C@@H]2CN(Cc3cccnc3)C[C@H]12	-18.5%
CCS(=O)(=O)N1CCC(c2nc(C)c(C)c(N3CCCC3)n2)CC1	22.35%
Cc1ccc(NCc2ccc(C#N)cc2)c(CN(C)C)c1	86.7%
Cc1cccc(CN2CCN(C(=O)c3cccnc3O)CC2)c1	11.2%
COc1ccc(C)cc1C(C(=O)O)N1CCN(Cc2ccccn2)CC1 (configuration not stated)	26.7%
O=C(c1cncc(NCC2COc3ccccc3C2)n1)N1CCOCC1 (configuration not stated)	3.13%
CCn1cc(CNc2ccc(Br)c(OC)c2)cn1	32%

SMILES	INHIBITION
CC(NC(=O)CNCCn1cccn1)c1ccc2c(c1)OCCO2 (configuration not stated)	24.8%
Cc1cc2c(N)nc(=O)n(CC(=O)Nc3cccc(Cl)c3)c2s1	76.9%
Cc1nccn1CCC1CCN(C2CCC3(CCNCC3)CC2)CC1	12.1%
Cc1cncc(C2CCN(Cc3cnc(C)nc3)CC2)n1	36.44%
Cn1c(=O)oc2cc(Nc3nccnc3C#N)ccc21	36.5%
Cc1nccn1-c1cccc(C2CCCN(C3CCCCC3)C2)n1 (configuration not stated)	11.4%
Cc1nc(C)n(C2CCCN(C(=O)CCn3ccnn3)C2)n1 (configuration not stated)	-10.3%
Cc1ccccc1-c1cncc(C2CCN(C3CCOCC3)CC2)n1	64.1%
O=C(c1ccc[nH]1)N1CCc2c(cccc2S(=O)(=O)N2CCOCC2)C1	22.2%
Cc1cnc(C)c(Oc2ccc(CN3CCCC3)cc2Cl)n1	89.4%
O=c1[nH]cnc2c1CCN(S(=O)(=O)c1cccc(OC(F)(F)F)c1)C2	-23.7%
COCCn1cc(NC(=O)NCC2CCN(c3ccccc3)C2)cn1 (configuration not stated)	22.8%
CN(CCCOc1ccccc1Cl)C(=O)CN1CCCCCC1=O	21.2%
Oc1nc(N2CCOCC2)nc2c1CCN(Cc1cccnc1)CC2	23.3%
COc1cccc(CN2CCC3(CC2)CCN(c2ncc(C)cn2)C3)c1	65.9%
CCn1cnnc1CNC(=O)c1cc(Cl)ccc1F	56.4%
N#CCSCCCN1CCN(C(=O)c2ccc(Cl)cc2)CC1	3.47%
CCCc1noc(C2CC(=O)N(Cc3ccccc3)C2)n1 (configuration not stated)	11.1%
Cc1ccc(N2CCN(C(=O)CN3C[C@H]4CC[C@@H]3C4)CC2=O)cc1	32.1%
CCc1cnc(CN(C(C)=O)C2CCN(CCc3ccncc3)C2)o1 (configuration not stated)	42.9%
CN(C)C(=O)COCc1nnc2n1CCN(Cc1ccsc1)C2	39.4%
COCc1cc(N(C)Cc2ccccn2)nc(C(C)(C)C)n1	27.7%
CCC(=O)N1CCC1c1cc(NC2CCCC2)nc(C)n1 (configuration not stated)	14.5%

SMILES	INHIBITION
CCc1ncc(CNCc2cccnc2N(C)C)cn1	-0.29%
Cc1ccc2nc(-c3cnc(N)nc3)cc(C(=O)N(C)C)c2c1	13.5%
COC(C)(C)CNC(=O)N1CCC(n2ccc(C(F)(F)F)n2)CC1	33.7%
CC(C)(O)c1cn(C[C@H]2C[C@@H]3CCN2C[C@@H]3C(=O)N2CCOCC2)nn1	-0.473%
C[C@@H]1CN(C2(C(=O)N3CCCCCC3)Cc3ccccc3C2)C[C@H](C)O1	-0.182%
O=C(NC[C@]12COC[C@H]1CN(Cc1ccco1)C2)c1ccccc1	54.7%
COC(=O)C(NC(=O)C1CC1)c1cc(F)ccc1F (configuration not stated)	29.4%
Cc1cnn(CC2CN(CC(=O)NCc3ccc(C)s3)CCO2)c1 (configuration not stated)	19.4%
CN(CC(=O)N1CCC(OCc2cccnc2)CC1)c1ccccc1	5.91%
OCC1COCCN(Cc2cc(C3CCCCC3)no2)C1 (configuration not stated)	41%
COc1cccc(S(=O)(=O)CCN2CCCN(C(C)=O)CC2)c1	45.8%
Cc1cc(C)n2c(CNCCNc3ccccc3)cnc2n1	-35.2%
c1cnc(-c2nc(CN3CCOC(Cn4cncn4)C3)cs2)nc1 (configuration not stated)	88.1%
CCOCC1CN(C(=O)c2cccs2)Cc2cnn(CC3CC3)c21 (configuration not stated)	14.6%
COCCc1noc(CN2CCCCC2Cn2nc(C)cc2C)n1 (configuration not stated)	18.4%
Cc1nc(CN2C[C@@H]3CN(C(=O)c4cnccn4)C[C@@H]3C2)cs1	-13.2%
CCNC(=O)NC(=O)CN1CCCC1c1nc(C2CCCCC2)co1 (configuration not stated)	10.8%
COc1cccc(C(=O)C2CCCN(c3nccc(N)n3)C2)c1 (configuration not stated)	43%
CCOc1ccc(NC(=O)Nc2cnc(N3CCOCC3)nc2)cc1	-8.66%
Cc1ccccc1NS(=O)(=O)c1ccc(C(=O)O)cc1F	10.5%
Cc1ccc(S(=O)(=O)Nc2ccc(-n3cccc3C(=O)O)c(C)c2)cc1	56%

— ChEMBL document CHEMBL4513216, “Probing the Open Global Health Chemical Diversity Library for Multistage-Active Starting Points for Next-Generation Antimalarials” (ACS Infect Dis, 2020)
